# According to PMC11062922 (Nature Chemical Biology, 2023):
# Read-outs that look alike come from different tables or passages of the source.
# Columns and labels:
# Set-up in all cases: species or system human, MV4-11 + K-562 + COLO205 + SK-N-BE2 + OVCAR-8
# ADCK3 = details: read-out: apparent Kd, compound concentrations: 100 nM and 1000 nM (sheet 'Samples'), n = 1
# PI4KA = details: read-out: apparent Kd; compound concentrations: 100 nM and 1000 nM (sheet 'Samples'), CATDS: 8.9803456150084393E-2; n = 1
# PIK3CA = details: read-out: apparent Kd; compound concentrations: 100 nM and 1000 nM (sheet 'Samples'), CATDS: 0.36477997446567001; n = 1
# PIK3CB = details: read-out: apparent Kd; compound concentrations: 100 nM and 1000 nM (sheet 'Samples'), CATDS: 0.118363122139114; n = 1
# PIK3CD = details: read-out: apparent Kd; compound concentrations: 100 nM and 1000 nM (sheet 'Samples'), CATDS: 0.63403927390637105; n = 1
# PIK3CG = details: read-out: apparent Kd; compound concentrations: 100 nM and 1000 nM (sheet 'Samples'), CATDS: 0.133003472389642; n = 1
# PRKDC = details: read-out: apparent Kd; compound concentrations: 100 nM and 1000 nM (sheet 'Samples'), CATDS: 9.9642367307020793E-2; n = 1
# SRRT = details: read-out: apparent Kd; compound concentrations: 100 nM and 1000 nM (sheet 'Samples'), CATDS: 7.4591136223679494E-2; n = 1
# TOP2B = details: read-out: apparent Kd; compound concentrations: 100 nM and 1000 nM (sheet 'Samples'), CATDS: 7.4747311850649895E-2; n = 1
# CSNK1A1 = details: read-out: apparent Kd; compound concentrations: 100 nM and 1000 nM (sheet 'Samples'), CATDS: 0.108738920150242; n = 1
# CSNK1D = details: read-out: apparent Kd; compound concentrations: 100 nM and 1000 nM (sheet 'Samples'), CATDS: 0.110076630605661; n = 1
# CSNK1E = details: read-out: apparent Kd, compound concentrations: 100 nM and 1000 nM (sheet 'Samples'), n = 1
# ILK = details: read-out: apparent Kd; compound concentrations: 100 nM and 1000 nM (sheet 'Samples'), CATDS: 9.4718278447494406E-2; n = 1
# LIMK1 = details: read-out: apparent Kd; compound concentrations: 100 nM and 1000 nM (sheet 'Samples'), CATDS: 4.5083762748743803E-2; n = 1
# MAP2K2 = details: read-out: apparent Kd, compound concentrations: 100 nM and 1000 nM (sheet 'Samples'), n = 1
# MAPK10 = details: read-out: apparent Kd; compound concentrations: 100 nM and 1000 nM (sheet 'Samples'), CATDS: 5.09024054826294E-2; n = 1
# MAPK14 = details: read-out: apparent Kd; compound concentrations: 100 nM and 1000 nM (sheet 'Samples'), CATDS: 0.11352717514973699; n = 1
# MAPK9 = details: read-out: apparent Kd; compound concentrations: 100 nM and 1000 nM (sheet 'Samples'), CATDS: 5.50671155445017E-2; n = 1
# MAPKAPK2 = details: read-out: apparent Kd; compound concentrations: 100 nM and 1000 nM (sheet 'Samples'), CATDS: 5.16854933400041E-2; n = 1
# NNT = details: read-out: apparent Kd, compound concentrations: 100 nM and 1000 nM (sheet 'Samples'), n = 1
# PRKAG1 = details: read-out: apparent Kd; compound concentrations: 100 nM and 1000 nM (sheet 'Samples'), CATDS: 9.6836813668462501E-2; n = 1
# VDAC3 = details: read-out: apparent Kd; compound concentrations: 100 nM and 1000 nM (sheet 'Samples'), CATDS: 4.4921279998790198E-2; n = 1
# AKT2 = details: read-out: apparent Kd; compound concentrations: 100 nM and 1000 nM (sheet 'Samples'), CATDS: 6.9315360856789104E-2; n = 1
# ATM = details: read-out: apparent Kd; compound concentrations: 100 nM and 1000 nM (sheet 'Samples'), CATDS: 0.21297510466852801; n = 1
# CAMK4 = details: read-out: apparent Kd; compound concentrations: 100 nM and 1000 nM (sheet 'Samples'), CATDS: 7.7064865846565897E-2; n = 1
# CDK6 = details: read-out: apparent Kd; compound concentrations: 100 nM and 1000 nM (sheet 'Samples'), CATDS: 7.4930063387868798E-2; n = 1
# CDKL5 = details: read-out: apparent Kd; compound concentrations: 100 nM and 1000 nM (sheet 'Samples'), CATDS: 9.7869696626463096E-2; n = 1
# CSNK2A1;CSNK2A3 = details: read-out: apparent Kd; compound concentrations: 100 nM and 1000 nM (sheet 'Samples'), CATDS: 6.2096943354302901E-2; n = 1
# MAP2K1 = details: read-out: apparent Kd; compound concentrations: 100 nM and 1000 nM (sheet 'Samples'), CATDS: 6.2459835665012599E-2; n = 1
# NQO1 = details: read-out: apparent Kd; compound concentrations: 100 nM and 1000 nM (sheet 'Samples'), CATDS: 8.3466895844620997E-2; n = 1
# RIOK2 = details: read-out: apparent Kd; compound concentrations: 100 nM and 1000 nM (sheet 'Samples'), CATDS: 6.3640535742752496E-2; n = 1
compound,measurement,setting,value
Nc1ncc(-c2ccc3nccc(-c4ccncc4)c3c2)cc1S(=O)(=O)N1CCOCC1 [GSK1627798A],potency estimated from few doses,ADCK3; CATDS: 7.8381532556713998E-2,1520 nM
same,potency estimated from few doses,PI4KA,893 nM
same,potency estimated from few doses,PIK3CA,11.1 nM
same,potency estimated from few doses,PIK3CB,366 nM
same,potency estimated from few doses,PIK3CD,3.67 nM
same,potency estimated from few doses,PIK3CG,258 nM
same,potency estimated from few doses,PRKDC,627 nM
same,potency estimated from few doses,SRRT,1900 nM
same,potency estimated from few doses,TOP2B,1880 nM
FC(F)(F)c1ccc(/C=C/c2cncnc2Nc2ccc3[nH]c(Cc4ccccc4)nc3c2)cc1 [GW709199X],potency estimated from few doses,ADCK3; CATDS: 1,456 nM
Cl.Fc1ccc(-c2nc3n(c2-c2ccncc2)CCS3)cc1 [SKF-86002-A2],potency estimated from few doses,ADCK3; CATDS: 0.13841841759658599,74.5 nM
same,potency estimated from few doses,CSNK1A1,113 nM
same,potency estimated from few doses,CSNK1D,110 nM
same,potency estimated from few doses,CSNK1E; CATDS: 0.12792065759961399,84.8 nM
same,potency estimated from few doses,ILK,148 nM
same,potency estimated from few doses,LIMK1,1770 nM
same,potency estimated from few doses,MAP2K2; CATDS: 0.102896761563019,125 nM
same,potency estimated from few doses,MAPK10,946 nM
same,potency estimated from few doses,MAPK14,104 nM
same,potency estimated from few doses,MAPK9,681 nM
same,potency estimated from few doses,MAPKAPK2,885 nM
same,potency estimated from few doses,NNT; CATDS: 4.6144486459290798E-2,1550 nM
same,potency estimated from few doses,PRKAG1,141 nM
same,potency estimated from few doses,VDAC3,1810 nM
Cc1nc(-c2ccccc2)n2nc(NCCCN3CCOCC3)ncc12 [GW874091X],potency estimated from few doses,ADCK3; CATDS: 9.8029447870553399E-2,915 nM
same,potency estimated from few doses,AKT2,1850 nM
same,potency estimated from few doses,ATM,287 nM
same,potency estimated from few doses,CAMK4,1460 nM
same,potency estimated from few doses,CDK6,1550 nM
same,potency estimated from few doses,CDKL5,917 nM
same,potency estimated from few doses,CSNK1E; CATDS: 6.4509222244259798E-2,2210 nM
same,potency estimated from few doses,CSNK2A1;CSNK2A3,2450 nM
same,potency estimated from few doses,MAP2K1,2410 nM
same,potency estimated from few doses,MAP2K2; CATDS: 6.9306858675437497E-2,1850 nM
same,potency estimated from few doses,NNT; CATDS: 7.4633464586539203E-2,1560 nM
same,potency estimated from few doses,NQO1,1240 nM
same,potency estimated from few doses,RIOK2,2290 nM
